According to PubChem BioAssay (NCI):
Compounds without any hit were thinned out: in the full panel of roughly 83,000, 20% have a hit.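 Plates (96-well) were seeded with cells, treated with compound at one concentration, and incubated for 48 hours before percent growth was determined.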

Assays:
Assay in all cases: NCI-60 one-dose screen, 48 h (100 = growth as untreated, 0 = no growth, -100 = all killed); active = growth percent below 10; inactive = the rest
[1] = tested on: 786-0 renal; settings: 10 µM unless noted
[2] = tested on: DU-145 prostate; settings: 10 µM unless noted
[3] = tested on: MDA-MB-231 breast; settings: 10 µM unless noted
[4] = tested on: SF-268 CNS; settings: 10 µM unless noted
[5] = tested on: SF-539 CNS; settings: 10 µM unless noted
[6] = tested on: UACC-257 melanoma; settings: 10 µM unless noted
[7] = tested on: HCT-15 colon; settings: 10 µM
[8] = tested on: SNB-19 CNS; settings: 10 µM unless noted
[9] = tested on: PC-3 prostate; settings: 10 µM unless noted
[10] = tested on: UACC-62 melanoma; settings: 10 µM unless noted
[11] = tested on: LOX IMVI melanoma; settings: 10 µM unless noted
[12] = tested on: SK-MEL-28 melanoma; settings: 10 µM unless noted
[13] = tested on: SN12C renal; settings: 10 µM unless noted
[14] = tested on: MOLT-4 leukemia; settings: 10 µM
[15] = tested on: OVCAR-8 ovarian; settings: 10 µM unless noted
[16] = tested on: OVCAR-3 ovarian; settings: 10 µM unless noted
[17] = tested on: MDA-MB-435 melanoma; settings: 10 µM unless noted
[18] = tested on: SW-620 colon; settings: 10 µM unless noted
[19] = tested on: MCF7 breast; settings: 10 µM unless noted
[20] = tested on: KM12 colon; settings: 10 µM unless noted

Measured: growth

CN1CC2CCC(C1)C2=O
inactive: [1] 97.1% | [2] 115% | [3] 124% | [4] 106% | [5] 105% | [6] 102% | [7] 106% | [8] 105% | [9] 92.9% | [10] 110% | [11] 98.1% | [12] 113% | [13] 99.8% | [14] 91.3% | [15] 104% | [16] 106% | [17] 97.7% | [18] 104% | [19] 102% | [20] 115%

Nc1ccc([N+](=O)[O-])c2c1Oc1ccccc1O2
inactive: [1] 82.7% | [2] 93.1% | [3] 97% | [4] 107% | [5] 89.7% | [6] 101% | [7] 87.8% | [8] 80.8% | [9] 101% | [10] 81.7% | [11] 103% | [12] 116% | [13] 98% | [14] 79.7% | [15] 92.9% | [16] 88.3% | [17] 106% | [18] 104% | [19] 101% | [20] 99.8%

CC(=O)C1C(=O)N(C)C(=O)N(C)C1=O
inactive: [1] 107% | [2] 111% | [3] 117% | [4] 113% | [5] 92% | [6] 98.6% | [7] 93.4% | [8] 110% | [9] 94.9% | [10] 110% | [11] 107% | [12] 106% | [13] 104% | [14] 104% | [15] 109% | [16] 112% | [17] 94.4% | [18] 103% | [19] 99.7% | [20] 107%
